Assay results: PubChem BioAssay (NCATS)
“And” between values parts separate entries of the source, which are not always exact repeats. Equal entries are not always repeated. Inconclusive results are not listed. A call without a number means that no potency is given here. A structure can be active in one record and inactive in another. The source made the active and inactive calls. The call rests on the fitted dose curve; in most records, active means well fitted inhibition curve with a large enough effect; inconclusive means small, poorly fitted or top-dose-only effect; inactive means no such curve, though single readings can be large or run the other way.

Experiment: NS1 protein of Zika virus - qHTS assay to identify small molecule inhibitors in human HEK 293 cells (AID 1347053); further: nearly all actives have a fitted effect of over 55% in size
Settings: HEK293 ZIKV MR766 infection, NS1 TR-FRET, 24 h; series mostly up to 46.1 µM
Method in brief: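 Following 20 h seeding, HEK 293 cells took compound, then 1 h later ZIKV MR766 (MOI = 0.5). Incubation ran 24 h at 37 C before TR-FRET detection of NS1; a drop in signal indicates inhibition.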
Potency means the concentration at half of the fitted maximal effect.

SMILES	Potency
Cc1nc(-c2ccc(OCC(C)C)c(C#N)c2)sc1C(=O)O	inactive
O=C(CS(=O)Cc1ccco1)NCC=CCOc1cc(CN2CCCCC2)ccn1 (stereo not drawn)	inactive
Cc1c(C(=O)NN2CCCCC2)nn(-c2ccc(Cl)cc2Cl)c1-c1ccc(Cl)cc1	18.7 µM (active)
Cc1cc2c(s1)Nc1ccccc1N=C2N1CCN(C)CC1	inactive
CCCCc1ccc2nc(NC(=O)OC)[nH]c2c1	1.32 µM (active) and inactive
CC(C)c1ccc2oc3nc(N)c(C(=O)O)cc3c(=O)c2c1	inactive
COCCCOc1ccnc(CS(=O)c2nc3ccccc3[nH]2)c1C (stereo not drawn)	inactive
N=C(N=C(N)N)N1CCOCC1	inactive
Nc1cccc2c1CN(C1CCC(=O)NC1=O)C2=O (stereo not drawn)	inactive
CN(C)[C@@H](CCOc1cccc2ccccc12)c1ccccc1	inactive
CN(C)c1ccc2nc3ccc(=[N+](C)C)cc-3sc2c1	inactive
Clc1ccc(C(Cn2ccnc2)OCc2c(Cl)cccc2Cl)c(Cl)c1 (stereo not drawn)	inactive and 14.8 µM (active)
C[Se]CCC(N)C(=O)O (stereo not drawn)	inactive
Nc1ccc(S(N)(=O)=O)cc1	inactive
CC1=C(C)C(=O)C(C(CCCCCC(=O)O)c2ccccc2)=C(C)C1=O (stereo not drawn)	inactive
O=C(NCCO[N+](=O)[O-])c1cccnc1	inactive
CCC1=C(C)CN(C(=O)NCCc2ccc(S(=O)(=O)NC(=O)NC3CCC(C)CC3)cc2)C1=O (stereo not drawn)	inactive
COc1cc2c(N3CCN(C(=O)Nc4ccc(OC(C)C)cc4)CC3)ncnc2cc1OCCCN1CCCCC1	inactive
